Experiment [1] addresses Regulator of G-protein signaling 16 (Homo sapiens) (UniProt O15492). The experiment in a line: modulators of RGS–Galpha-o binding, primary screen, biochemical, multiplexed beads, flow cytometry, RGS4/7/8/16/19 (AID 1504).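 Note: fluorescently labeled Galpha-o bound to GDP with aluminium fluoride binding biotinylated RGS beads.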 To be noted: multiplexed bead flow cytometry, measured here: RGS16 interaction, at 10 µM. In general terms: A flow cytometer gives signals particle by particle.

In experiment [2] the target is Regulator of G-protein signaling 19 (Homo sapiens) (UniProt P49795). The experiment is described as above. To be noted: multiplexed bead flow cytometry, measured here: RGS19 interaction, at 10 µM.
The target of experiment [3] is Regulator of G-protein signaling 7 (Homo sapiens) (UniProt P49802). The description is as above. To be noted: multiplexed bead flow cytometry, measured here: RGS7 interaction, at 10 µM.
Experiment [4] deals with Regulator of G-protein signaling 8 (Homo sapiens) (UniProt P57771). Described as above. To be noted: multiplexed bead flow cytometry, measured here: RGS8 interaction, at 10 µM.
Experiment [5] can be described thus: disruption of biotin probe capture by avidin, counter-screen for RGS protein interaction modulators, biochemical, flow cytometry, bead-based (AID 1783;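 active = inhibition above 50%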;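 note: median green fluorescence of gated singlet beads compared with DMSO control wells; 0% = DMSO wells and 100% = complete loss of bead fluorescence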). To be noted: streptavidin beads, fluorescein-biotin binding; at 10 µM, stronger effect = higher value. On the technique in general: Counterscreens check selectivity or assay interference.
Experiment [6] has as its target Guanine nucleotide-binding protein G(o) subunit alpha (Homo sapiens) (UniProt P09471). Briefly: RGS8-Galphao binding modulators, confirmation, biochemical, multiplexed bead flow cytometry, single concentration (AID 1836; in the data active = binding response below about 72% or above about 130%; inactive = in between;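 note: Galphao activated as GDP AlF4 complex before binding bead RGS8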). To be noted: bead-based flow cytometry RGS8-Galphao binding, fluorescence; at 10 µM; actives lie on both sides.
The target is the same in experiment [7]. The experiment in a line: RGS7-Galphao binding modulators, confirmation, biochemical, multiplexed bead flow cytometry, single concentration (AID 1837; in the data active = response below about 75% or above about 130%; inactive = in between;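 note: fluorescent Galphao activated with GDP and aluminum fluoride binding bead-coupled RGS7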). To be noted: bead-based flow cytometry RGS7-Galphao binding; at 10 µM; actives lie on both sides.
The target of experiment [8] is Regulator of G-protein signaling 16 (Homo sapiens) + Guanine nucleotide-binding protein G(o) subunit alpha (Homo sapiens) (UniProt O15492+P09471). The experiment in a line: modulators of RGS16-Galphao protein binding, confirmation, biochemical, single concentration, multiplexed bead flow cytometry (AID 1838; in the data active = response below about 74% or above about 130%; inactive = in between;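 note: Galphao activated as the GDP aluminium fluoride complex binding bead-coupled RGS16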). To be noted: bead-based flow cytometry, at 10 µM, actives lie on both sides.

Experiment [9] addresses Guanine nucleotide-binding protein G(o) subunit alpha (Homo sapiens) (UniProt P09471). Briefly: modulators of RGS4-Galphao protein binding, confirmation, biochemical, single concentration, multiplexed bead flow cytometry (AID 1840; in the data active = binding response below about 74% or above about 130%; inactive = in between). To be noted: at 10 µM, actives lie on both sides.
Experiment [10] deals with Guanine nucleotide-binding protein G(o) subunit alpha (Homo sapiens) + Regulator of G-protein signaling 19 (Homo sapiens) (UniProt P09471+P49795). Briefly: regulators of RGS19-Galphao binding, confirmation, biochemical, single point, multiplexed bead flow cytometry (AID 1841).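 Note: 100% = no compound control and 0% = blank background.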 To be noted: bead-based flow cytometry RGS19-Galphao binding; at 10 µM; actives lie on both sides.

This note sets out measurements from PubChem BioAssay.

Molecules are shown by their SMILES. The list shows a part of the results. The source made the active and inactive calls. Cut-off read from the data, not from the text of the source, unless noted: active = response below about 50% or above about 160%; inactive = in between.

Broadly, the inhibition is the drop in the measured response relative to a control, in per cent.

Chain of Guanine nucleotide-binding protein G(o) subunit alpha (Homo sapiens) + Regulator of G-protein signaling 19 (Homo sapiens) (P09471 whole entry, looked up): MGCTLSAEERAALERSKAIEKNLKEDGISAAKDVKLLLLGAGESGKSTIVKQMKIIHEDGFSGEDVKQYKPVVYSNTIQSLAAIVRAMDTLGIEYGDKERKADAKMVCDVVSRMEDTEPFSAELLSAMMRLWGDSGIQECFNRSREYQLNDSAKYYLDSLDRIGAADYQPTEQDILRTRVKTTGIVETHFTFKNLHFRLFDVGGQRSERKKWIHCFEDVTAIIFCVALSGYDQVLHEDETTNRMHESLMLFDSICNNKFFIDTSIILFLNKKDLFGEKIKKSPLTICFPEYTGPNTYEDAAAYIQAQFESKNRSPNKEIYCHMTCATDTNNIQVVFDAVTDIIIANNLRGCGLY
Chain of Guanine nucleotide-binding protein G(o) subunit alpha (Homo sapiens) + Regulator of G-protein signaling 19 (Homo sapiens) (P49795 whole entry, looked up): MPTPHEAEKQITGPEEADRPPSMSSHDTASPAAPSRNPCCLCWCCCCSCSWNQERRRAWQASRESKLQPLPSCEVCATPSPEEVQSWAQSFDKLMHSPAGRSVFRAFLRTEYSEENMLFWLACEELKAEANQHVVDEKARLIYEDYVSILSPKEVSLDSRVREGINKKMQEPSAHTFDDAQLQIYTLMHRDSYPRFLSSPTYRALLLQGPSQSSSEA
Chain of Guanine nucleotide-binding protein G(o) subunit alpha (Homo sapiens) (P09471 whole entry, looked up): as the sequence (P09471 whole entry, looked up) above
Chain of Regulator of G-protein signaling 16 (Homo sapiens) + Guanine nucleotide-binding protein G(o) subunit alpha (Homo sapiens) (O15492 whole entry, looked up): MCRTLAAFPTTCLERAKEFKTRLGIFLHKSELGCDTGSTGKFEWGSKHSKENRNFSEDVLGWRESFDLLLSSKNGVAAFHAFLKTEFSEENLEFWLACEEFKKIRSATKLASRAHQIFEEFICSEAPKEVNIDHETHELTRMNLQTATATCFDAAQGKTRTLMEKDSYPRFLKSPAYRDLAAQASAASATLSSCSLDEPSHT
Chain of Regulator of G-protein signaling 16 (Homo sapiens) + Guanine nucleotide-binding protein G(o) subunit alpha (Homo sapiens) (P09471 whole entry, looked up): as the sequence (P09471 whole entry, looked up) above

Take `CC(NC(=O)COC(=O)C1CCN(S(=O)(=O)c2ccccc2C(F)(F)F)CC1)c1ccccc1` (stereo not drawn): the RGS16–Galpha-o binding response in experiment [1] is 327%. In [2], the RGS19–Galpha-o binding response was -23.1%. This compound also yielded an RGS7–Galpha-o binding response in experiment [3] of 115%. The RGS8–Galpha-o binding response in [4] came to 148%. Moreover, the inhibition in experiment [5] was -0.6% (inactive). In addition, the binding response (% of control) in [6] was 98.3% (inactive); in experiment [9], 97.2% (inactive). For the same compound, the response (percent of control binding) in experiment [7] was 96.9% (inactive); in [10], 97.7% (inactive). The response (% of control binding) in [8] is 99.8% (inactive).

In the case of `CCOC(=O)CSc1nc2c(c(=O)n(Cc3ccccc3Cl)c(=O)n2C)n1C`, the RGS16–Galpha-o binding response in experiment [1] was -55.5%. Moreover, the RGS19–Galpha-o binding response in [2] is 98.5%. The compound also had an RGS7–Galpha-o binding response in experiment [3] of 88.1%. Moreover, in experiment [4], the RGS8–Galpha-o binding response is 78.5%. For the same compound, the inhibition in experiment [5] was 0.8% (inactive). Also, the binding response (% of control) was 95.8% (inactive) in experiment [6] and 94.7% (inactive) in [9]. In addition, the response (percent of control binding) in experiment [7] is 99.8% (inactive); in experiment [10] it was 87.7% (inactive). The response (% of control binding) in experiment [8] was 99.1% (inactive).

For `CCOc1cc(C(=O)N2CCc3cc(OC)c(OC)cc3C2)ccc1OC(F)F`, the RGS16–Galpha-o binding response in experiment [1] was found to be 124%. Besides, the RGS19–Galpha-o binding response in [2] is -289%. Moreover, the RGS7–Galpha-o binding response in experiment [3] was determined as 159%. Besides, in experiment [4], the RGS8–Galpha-o binding response stood at 105%.

Regarding `O=C(CN1CCOCC1)Nc1ccccc1`, in [1], the RGS16–Galpha-o binding response stood at 297%. Further, the RGS19–Galpha-o binding response in [2] turned out to be 103%. Also, in experiment [3], the RGS7–Galpha-o binding response was determined as 112%. The same compound came in with an RGS8–Galpha-o binding response in [4] of 145%. Also, the inhibition in experiment [5] was 2.3% (inactive). For the same compound, the binding response (% of control) was 97.1% (inactive) in experiment [6] and 97.7% (inactive) in [9]. The response (percent of control binding) in experiment [7] was 92.3% (inactive); in experiment [10] it was 97.1% (inactive). In experiment [8], the response (% of control binding) is 94.4% (inactive).

`O=C(NC1CC1)c1ccc2c(c1)NC(=O)c1ccccc1S2`: the RGS16–Galpha-o binding response in experiment [1] stood at 113%. Moreover, the RGS19–Galpha-o binding response in experiment [2] came out at 370%. In experiment [3], this compound had an RGS7–Galpha-o binding response of 191%. This compound showed an RGS8–Galpha-o binding response in [4] of 98.7%.

For the compound `Oc1ccc(-c2onc3ccc(Cl)cc23)cc1`, the RGS16–Galpha-o binding response in [1] came to 415%. Moreover, the RGS19–Galpha-o binding response in experiment [2] turned out to be 108%. In experiment [3], this compound came in with an RGS7–Galpha-o binding response of 110%. The compound also gave an RGS8–Galpha-o binding response in [4] of 144%. Further, the inhibition in experiment [5] is 0% (inactive). In addition, the binding response (% of control) in experiment [6] was 92.4% (inactive); in experiment [9] it was 89% (inactive). Moreover, the response (percent of control binding) in experiment [7] was 89.7% (inactive); in experiment [10], 79.4% (inactive). Besides, in [8], the response (% of control binding) was 91.4% (inactive).

For the compound `CN(C)CCNC(=O)/C(=C/c1cccc([N+](=O)[O-])c1)NC(=O)c1ccccc1`, the RGS16–Galpha-o binding response in [1] turned out to be 219%. In addition, the RGS19–Galpha-o binding response in [2] is -55.8%. Further, the RGS7–Galpha-o binding response in experiment [3] amounted to 113%. This compound also registered an RGS8–Galpha-o binding response in [4] of 124%. The inhibition in [5] was -1.3% (inactive). Further, the binding response (% of control) is 103% (inactive) in experiment [6] and 104% (inactive) in experiment [9]. The results for the response (percent of control binding) in [7] and in experiment [10] were 105% (inactive) and 91.3% (inactive), respectively. In addition, the response (% of control binding) in experiment [8] was 101% (inactive).

In the case of `COc1cc(C(=O)Nc2cc(C(F)(F)F)ccc2N2CCOCC2)ccc1O`, the RGS16–Galpha-o binding response in [1] was 9.57%. In experiment [2], the RGS19–Galpha-o binding response was determined as 135%. The compound also registered an RGS7–Galpha-o binding response in experiment [3] of 84.8%. Besides, the RGS8–Galpha-o binding response in experiment [4] was 70.4%. Also, in experiment [5], the inhibition was 0.3% (inactive). Moreover, the binding response (% of control) in experiment [6] was 104% (inactive); in [9], 97.9% (inactive). The response (percent of control binding) is 102% (inactive) in experiment [7] and 86.5% (inactive) in [10]. In [8], the response (% of control binding) was 98.8% (inactive).

With `C/C(=C/C(=O)N1CCN(C)CC1)C(=O)O`, the RGS16–Galpha-o binding response in experiment [1] turned out to be 234%. The RGS19–Galpha-o binding response in experiment [2] is -6.25%. Besides, the RGS7–Galpha-o binding response in experiment [3] was determined as 105%. In experiment [4], the RGS8–Galpha-o binding response worked out at 125%. Moreover, the inhibition in [5] was 0.5% (inactive). In addition, the binding response (% of control) in experiment [6] is 104% (inactive); in experiment [9], 102% (inactive). Besides, the response (percent of control binding) in experiment [7] is 98.7% (inactive); in experiment [10], 102% (inactive). The response (% of control binding) in [8] is 105% (inactive).
